Reference: PubChem BioAssay AID651800 (The Scripps Research Institute Molecular Screening Center, 2012)
The campaign covered roughly 360,000 compounds. About 1,300 (0.36%) were called active. The full list was thinned out, with actives kept by preference. Values without a mark were called inactive. No stated cut-off is given here; in the data, active means inhibition above about 19%; inactive means the rest.

System: T-cell receptor (TCR)
Test: small molecules blocking TCR binding to CD3 – biochemical, fluorescence, TAMRA-labeled TCR probe, primary screen (AID 651800);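 further: recombinant mutant TCR 2C K166C tagged with TAMRA read by polarization; 0% = receptor in buffer alone and 100% = receptor with positive control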
Details: at 9.4 µM, stronger effect = higher value

Structure (SMILES)	inhibition
Cc1ccc2nc(-c3ccc(NC(=O)CN(C)S(=O)(=O)c4ccccc4)cc3)sc2c1	8.35%
COCCCNC(=S)N(Cc1ccccc1)Cc1ccc(F)cc1	-3.1%
O=C(CCN1C(=O)c2ccccc2C1=O)NNC(=O)c1ccc(Cl)cc1Cl	-3.56%
Cc1[nH]c2ccccc2c1CC(=O)Nc1ccc(Nc2cccnc2)c(-c2cccc(Cl)c2)c1	7.27%
Cc1ccc(O)c(/C=N/NC(=O)COc2ccc3c(C)cc(=O)oc3c2)c1	35% (active)
COC(=O)Cc1nnn2c1[C@H](C)[C@H](c1ccccc1[N+](=O)[O-])OCC2	1.45%
O=C(N[C@H](Cc1ccccc1)C(=O)N1CCCN(Cc2cccs2)CC1)[C@H]1O[C@@H](n2ccc(=O)[nH]c2=O)[C@H](O)[C@@H]1O	-1.23%
O=C(NCc1ccccc1)[C@@H]1CCCN1C(=O)[C@H]1CCCN1C(=O)c1cccc(Cl)c1	5.36%
O=C(O)Cn1cnc2c(NCc3ccccc3)ncnc21	-4.94%
COc1ccc(C(=O)NCC[N+](C)(C)C)cc1	-6.67%
COC(=O)[C@]12C[C@H](CC(=O)NCc3ccccc3)C(=O)N(CCC3=CCCCC3)C1=C[C@H](C(C)(C)C)O[C@@H]2C	-4.03%
CCOc1ccc(-n2c(O)c(/C=N/Nc3nnc(C)c(=O)[nH]3)c3ccccc3c2=O)cc1	43.9% (active)
COC(=O)C1=C(C)N(Cc2ccc(C(F)(F)F)cc2)C(=NCc2ccc(C(F)(F)F)cc2)NC1c1cccc(Cl)c1 (configuration not stated)	1.76%
Cc1cc(Br)cn2c(Cc3ccccc3C(F)(F)F)c(-c3ccc(C#N)cc3)nc12	4.41%
O=c1[nH]n(-c2ccc([N+](=O)[O-])cc2)c(=O)c2ccccc12	57% (active)
Cc1noc(C)c1NC(=O)Nc1ccc2c(c1)C(=O)N([C@H](C)CO)C[C@H](C)[C@H](CN(C)Cc1ccncc1)OCCCC[C@@H](C)O2	7.13%
CSc1nc(N(C)NC(=O)c2cccc(C)c2)c2ccccc2n1	-2.67%
O=C(NCc1ccccc1)[C@H]1CCCN1C(=O)[C@H]1CCCN1C(=O)c1cc(F)cc(F)c1	1.6%
O=C(NCc1ccccc1)[C@@H]1CCCN1C(=O)[C@@H](NS(=O)(=O)c1ccc(F)cc1F)C1CCCCC1	-7.08%
Cc1ccccc1NCC(=O)N/N=C\c1ccc([N+](=O)[O-])s1	21.7% (active)
COc1ccccc1C(=O)c1ccccc1C(=O)c1ccccc1	-2.38%
COc1ccc(CCNC(=O)Nc2ccc3c(c2)c(=O)n(C)n3C)cc1OC	-9.13%
